This is a sample that favours compounds with a hit; in the whole collection about 5.1% have one here.
Tau fluor counter = counter-screen for tau fibril formation inhibitors; hit rate 0.93% among 280,000; tau K18 P301L Alexa594 fluorescence, heparin fibrillization; Potency, µM (highest dose often 57.7 µM); note: nearly all actives have a fitted effect of over 55% in size
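Human tau K18 P301L (15 uM unlabeled, 0.24 uM Alexa 594-labeled) in 100 mM sodium acetate pH 7 with 20 uM heparin, 6 hr at 37 C. ThT 30 uM added, 1 hr ambient; Alexa 594 FP and total fluorescence read at 555/632 nm.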
Tau ThT inhib = tau fibrillization inhibition (ThT binding); P10636; recombinant tau K18 P301L (four-repeat tau fragment), heparin-induced fibrillization, ThT fluorescence; Potency, µM (titrated, usually from 57.4 µM), usual class: inhibitors; hit rate 2.1% among 270,000; note: nearly all actives have a fitted effect of over 55% in size
Target sequence (P10636 561-689 P618L limits assumed): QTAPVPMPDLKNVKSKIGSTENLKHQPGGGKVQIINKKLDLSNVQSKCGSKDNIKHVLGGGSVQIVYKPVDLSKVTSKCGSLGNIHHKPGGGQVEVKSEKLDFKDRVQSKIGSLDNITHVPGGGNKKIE
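Aggregation was driven by heparin (20 uM final) acting on recombinant tau […] bearing P301L in 100 mM sodium acetate pH 7; fibrils were detected with Thioflavin T.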
PNC assembly inh = inhibitors of perinucleolar compartment assembly. activity change (PNC), negative = inhibition, % at 10 µM. hit rate 3.1% among 140,000. PC3M PTB-GFP, PNC prevalence imaging, 16 h; active compounds read low. AID 2417;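 active = readout at or below -70, meaning at least 70% loss of cells showing the perinucleolar compartment, a nuclear body marking cancer cells; inconclusive = readout between -30 and a set limit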
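PC3M cells stably expressing PTB-GFP, 750–1000 cells/well, treated 16 h at 37 °C with compound (23 nl of library stock), in duplicate. After paraformaldehyde fixation and Hoechst stain, imaged at 20x; PNC prevalence scored by image analysis.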
KDM4E inh = blocks human JMJD2E demethylase activity; B2RXH2; JMJD2E catalytic domain, FDH-coupled NADH fluorescence (FDH is formaldehyde dehydrogenase); Potency, µM (series often up to 57.1 µM), most hits filed as inhibitors; hit rate 1.6% among 230,000; AID 2147; active = well fitted inhibition curve with a large enough effect, not every such curve was filed as active; inconclusive = small, poorly fitted or top-dose-only effect, or another doubt; inactive = no such curve, though single readings can be large or run the other way; note: nearly all actives have a fitted effect of over 50% in size
NPSR antag = neuropeptide S receptor (human) antagonism, cAMP; Q6W5P4; hit rate 1% among 220,000; CHO-NPSR cells, cAMP TR-FRET, antagonist mode; Potency, µM (doses to about 38.3 µM), usual class: inhibitors; note: nearly all actives have a fitted effect of over 50% in size
Target sequence (Q6W5P4 whole entry, looked up): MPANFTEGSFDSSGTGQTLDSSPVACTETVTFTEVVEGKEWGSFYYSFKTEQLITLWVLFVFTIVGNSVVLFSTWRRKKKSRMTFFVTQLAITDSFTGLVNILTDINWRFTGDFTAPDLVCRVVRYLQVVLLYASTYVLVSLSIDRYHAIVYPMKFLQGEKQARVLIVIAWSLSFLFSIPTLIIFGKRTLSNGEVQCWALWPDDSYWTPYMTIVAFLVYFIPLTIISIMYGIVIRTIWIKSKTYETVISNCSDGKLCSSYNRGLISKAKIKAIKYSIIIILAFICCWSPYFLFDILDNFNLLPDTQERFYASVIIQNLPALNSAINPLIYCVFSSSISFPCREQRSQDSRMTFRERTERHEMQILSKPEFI
Tau FP inhib = inhibitors of human tau fibril formation. P10636. K18 P301L tau heparin fibrillization, Alexa594 FP, 6 h. Potency, µM (highest dose often 57.7 µM), usual class: inhibitors. hit rate 0.39% among 280,000; note: nearly all actives have a fitted effect of over 55% in size
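Recombinant K18 P301L […], labeled with Alexa 594 at 0.24 uM over 15 uM unlabeled; heparin inducer 20 uM final; 37 C, 6 hr; FP endpoint.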
A number is an active result; - = inactive; ? = inconclusive; . = not tested or not shown; [ ] = another dose, or the depositor's remark. Unless noted, calls come from the whole dose curve; as a rule, active = well fitted curve in the direction sought with a large enough effect; inconclusive = small, poorly fitted or top-dose-only effect, or another doubt; inactive = no such curve, though single readings can be large; an effect the other way counts as inactive or inconclusive.

SMILES | Tau fluor counter | Tau ThT inhib | PNC assembly inh | KDM4E inh | NPSR antag | Tau FP inhib
O=C(Cn1c(-c2ccccc2)noc1=O)Nc1ccc(S(=O)(=O)N2CCOCC2)cc1 | - | - | - | - | - | -
Cc1ccc(C(=O)N2CCN(c3ccc([N+](=O)[O-])cc3-n3cccc3)CC2)cc1 | -[0.0958 µM] | . | . | - | 10µM | -[0.0958 µM]
Oc1c(/C=N/c2ncn[nH]2)ccc2ccccc12 | - | 28µM | - | - | - | ?
COc1ccc2c(c1)c(C(=O)N/N=C/c1ccc(Cl)cc1)c(C)n2C | - | ? | . | - | - | -
Cc1cc(C)c(NC(=O)Nc2ccccc2C)c(Cl)c1 | - | - | . | - | - | -
CCC1CCCCN1CCCNC(=O)c1ccc2c(c1)sc1nc(-c3ccc(F)cc3)cn12 (stereo not given) | - | - | . | . | . | -
O=C(CCCN1C(=O)/C(=C/c2ccco2)SC1=S)Nc1cccc(C(=O)O)c1 | - | 16µM | . | ? | -[7.67 µM] | -
CC1=C(C(=O)Nc2ccccc2)C(c2ccccc2Cl)n2ncc(C(=O)Nc3cccc(C)c3)c2N1 (stereo not given) | - | - | . | . | . | -
Cc1cc(Nc2cc(Cl)ccc2C)n2nc(Cc3ccccc3)nc2n1 | - | - | . | . | . | -
COc1ccc(C(=O)CSc2nnc(-c3ccco3)c(-c3ccco3)n2)cc1 | ? | 14µM | . | ? | - | ?
O=C(NCc1ccco1)c1cccc(S(=O)(=O)N2CCOCC2)c1 | - | - | ? | - | - | -
COc1cccc(C2CC(=O)N3CN(c4cccc(Cl)c4C)CSC3=C2C#N)c1OC (stereo not given) | ? | 28µM | ? | ? | - | 32µM
CCCCC(=O)NC(c1cccs1)c1cc(Cl)c2cccnc2c1O (stereo not given) | - | - | . | ? | - | -
CC1=C(c2ccc(C)c(C)c2)S(=O)(=O)N=C1N1CCC(C(=O)NCCc2ccco2)CC1 | - | - | . | . | . | ?
Cc1c(C)c2cc(Cl)c(O)c(CN(C)C)c2oc1=O | - | - | ? | ? | - | -
COc1cccc(/C(C#N)=C/c2c(-c3ccc(Cl)cc3)nc3c(C)cccn23)c1 | - | - | -99 | - | - | -
CC1CCc2c(sc(Nc3nc4c(F)cccc4s3)c2C(N)=O)C1 (stereo not given) | 16µM[quencher] | ? | ? | ? | - | -
COc1cccc(-n2c(SC3CCOC3=O)nc3ccccc3c2=O)c1 (stereo not given) | - | - | -100.0 | - | - | -
CC(=O)c1ccc(NC(=O)c2cccs2)cc1 | - | ? | -110.7 | - | - | -
Cc1onc(-c2ccccc2Cl)c1C(=O)Nc1ccc(-c2cn3cccnc3n2)cc1 | - | - | -91.1 | ? | - | -
COc1ccccc1NC(=O)Cn1cnc2sc(C)c(S(=O)(=O)N3CCCCC3)c2c1=O | - | - | -113.4 | - | - | -
CCOc1ccc(CCNC(=O)c2nn(C)c3c2CSc2ccc(C)cc2-3)cc1OCC | - | ? | . | . | . | -
Cc1ccc(/C=N/Nc2cn[nH]c(=O)n2)o1 | - | - | . | - | - | -
Nc1ccc(N2CCCCCC2)cc1 | ? | 7.1µM | ? | ? | ? | 14µM
O=C(Nc1cccnc1)c1cccs1 | - | - | -100.4 | - | - | -
SMILES | Tau fluor counter | Tau ThT inhib | PNC assembly inh | KDM4E inh | NPSR antag | Tau FP inhib
O=C(O)CC/C(=N/Nc1ccc([N+](=O)[O-])cc1)C(=O)O | - | ? | . | - | - | -
Cn1c(CNc2ccc(Cl)cc2)nc2ccccc21 | - | ? | - | - | - | -
CCn1ncc(CNC(=O)c2cccc([N+](=O)[O-])c2)c1C | - | - | -91.6 | - | - | -
CCCN1C(=O)S/C(=C\c2ccc(N3CCOCC3)cc2C)C1=O | - | ? | - | - | - | -
CCOC(=O)c1c(C)[nH]c(N=Nc2ccccc2)c1C | ? | 7.9µM | - | - | - | ?
CC(=C\c1ccco1)/C=C1/SC(=S)N(CC(=O)O)C1=O | ? | 4µM | . | - | - | ?
COc1cccc(C2C(C(=O)c3cccs3)=C(O)C(=O)N2CCCn2ccnc2)c1OC (stereo not given) | - | - | -96.5 | - | ? | -
CCCSC1=N/C(=C\C=C\c2ccco2)C(=O)S1 | ? | 14.1µM | - | 8.91µM | - | ?
CCOC(=O)c1[nH]c(C)c(C(=O)c2ccc(C)cc2)c1C | - | - | ? | - | - | -
CCN(CC)S(=O)(=O)c1ccc2c(c1)N(CC(=O)N1CCN(c3cccc(C)c3C)CC1)C(=O)CO2 | - | - | . | . | . | -
